PubChem BioAssay AID1159580 (chemical genetic matrix, 2015)
Values joined by “and” are separate entries in the source; they are usually repeats but may differ in a detail not shown here. Equal entries are not always repeated. Among all 5,500 compounds or so, about 2,000 (36%) were called active. Not shown: some 18% with an inconclusive outcome. Rule as the data show it: active = normalized growth mostly below about 0.91 (no sharp cut-off); inconclusive = no clear call, values can overlap the other calls; inactive = mostly above about 0.92. The list shows a part of the results.

Experiment: chemical genetic growth profiling, strain panel (AID 1159580);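 also: tested at 20 µM; growth read once vehicle control cultures reached saturation at 30 °C; 1 = growth at the plate median or of vehicle wells; lower values mean less growth of the strain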
Conditions: growth OD

Measured: normalized growth

ClC1=C(Cl)C2(Cl)C3C4CC(C5OC45)C3C1(Cl)C2(Cl)Cl (configuration not stated)
inactive: S. cerevisiae deletion strains, locus YAL013W, strain DEP1, hits give low values 0.992 | S. cerevisiae deletion strains, locus YBR021W, strain FUR4, hits give low values 0.948 and 0.959 | S. cerevisiae deletion strains, locus YBR229C, strain ROT2, hits give low values 0.997 and 1 | S. cerevisiae deletion strains, locus YCL029C, strain bik1, hits give low values 0.967 and 1.02 | S. cerevisiae deletion strains, locus YDL035C, strain GPR1, hits give low values 0.981 and 0.974 | S. cerevisiae deletion strains, locus YDL074C, strain BRE1, hits give low values 1.03 | S. cerevisiae deletion strains, locus YDL101C, strain DUN1, hits give low values 0.993 and 1 | S. cerevisiae deletion strains, locus YDL134C, strain PPH21, hits give low values 0.998 and 0.988 | S. cerevisiae deletion strains, locus YDL185W, strain tfp1, hits give low values 0.996 and 1.03 | S. cerevisiae deletion strains, locus YDL192W, strain arf1, hits give low values 0.986 and 1.01 | S. cerevisiae deletion strains, locus YDR101C, strain arx1, hits give low values 0.973 and 1.01 | S. cerevisiae deletion strains, locus YDR150W, strain NUM1, hits give low values 1 and 0.976 | S. cerevisiae deletion strains, locus YDR162C, strain NBP2, hits give low values 0.999 and 0.969 | S. cerevisiae deletion strains, locus YDR318W, strain mcm21, hits give low values 0.983 and 1.01 | S. cerevisiae deletion strains, locus YDR388W, hits give low values 0.97 and 1.01 | S. cerevisiae deletion strains, locus YDR502C, strain sam2, hits give low values 0.983 and 1 | S. cerevisiae deletion strains, locus YEL061C, strain CIN8, hits give low values 1 | S. cerevisiae deletion strains, locus YER110C, hits give low values 0.971 and 1.02 | S. cerevisiae deletion strains, locus YER155C, strain BEM2, hits give low values 0.982 and 1.01 | S. cerevisiae deletion strains, locus YER167W, strain BCK2, hits give low values 0.976 and 0.99 | S. cerevisiae deletion strains, locus YGL078C, strain dbp3, hits give low values 0.978 and 1.01 | S. cerevisiae deletion strains, locus YGL086W, strain mad1, hits give low values 0.983 and 1.01 | S. cerevisiae deletion strains, locus YGL248W, strain PDE1, hits give low values 1 and 1.01 | S. cerevisiae deletion strains, locus YGR078C, strain PAC10, hits give low values 1 and 1.01 | S. cerevisiae deletion strains, locus YGR135W, strain pre9, hits give low values 0.988 and 0.995 | S. cerevisiae deletion strains, locus YGR229C, strain SMI1, hits give low values 0.971 | S. cerevisiae deletion strains, locus YGR252W, strain gcn5, hits give low values 0.968 and 0.972 | S. cerevisiae deletion strains, locus YHR030C, strain SLT2, hits give low values 0.99 and 1.04 and 1.01 | S. cerevisiae deletion strains, locus YHR079C, strain IRE1 (second series), hits give low values 0.971 and 1.01 | S. cerevisiae deletion strains, locus YHR079C, strain IRE1, hits give low values 1.01 | S. cerevisiae deletion strains, locus YHR094C, strain hxt1, hits give low values 0.974 and 1.01 | S. cerevisiae deletion strains, locus YHR129C, strain ARP1, hits give low values 0.998 and 1.02 | S. cerevisiae deletion strains, locus YHR200W, strain rpn10, hits give low values 0.978 and 1.02 | S. cerevisiae deletion strains, locus YIL066C, strain RNR3, hits give low values 1 and 0.968 | S. cerevisiae deletion strains, locus YIL073C, strain SPO22, hits give low values 0.919 and 1.08 | S. cerevisiae deletion strains, locus YIL125W, strain kgd1, hits give low values 0.985 and 1.01 | S. cerevisiae deletion strains, locus YIR030C, strain dcg1, hits give low values 0.979 and 1.02 | S. cerevisiae deletion strains, locus YJL095W, strain BCK1, hits give low values 1.02 and 1.05 and 1.06 | S. cerevisiae deletion strains, locus YJL134W, strain LCB3, hits give low values 0.982 and 1.01 | S. cerevisiae deletion strains, locus YJL168C, strain set2, hits give low values 0.98 and 1.01 | S. cerevisiae deletion strains, locus YJL187C, strain SWE1 (second series), hits give low values 0.991 and 1.02 | S. cerevisiae deletion strains, locus YJR043C, strain POL32, hits give low values 0.975 and 0.987 | S. cerevisiae deletion strains, locus YJR066W, strain TOR1, hits give low values 0.962 | S. cerevisiae deletion strains, locus YJR075W, strain HOC1, hits give low values 1 and 1.03 | S. cerevisiae deletion strains, locus YKL009W, strain mrt4, hits give low values 0.988 and 1.01 | S. cerevisiae deletion strains, locus YKL068W, hits give low values 0.986 and 1 | S. cerevisiae deletion strains, locus YKL085W, strain MDH1 (second series), hits give low values 0.983 and 0.995 | S. cerevisiae deletion strains, locus YKL085W, strain MDH1, hits give low values 0.983 and 0.995 | S. cerevisiae deletion strains, locus YKL190W, strain CNB1, hits give low values 1 and 0.986 | S. cerevisiae deletion strains, locus YKR001C, strain vps1, hits give low values 0.98 and 1.02 | S. cerevisiae deletion strains, locus YLR039C, strain RIC1, hits give low values 0.975 and 1.15 | S. cerevisiae deletion strains, locus YLR058C, strain SHM2, hits give low values 0.984 and 1.02 | S. cerevisiae deletion strains, locus YLR102C, strain apc9, hits give low values 0.984 and 1.01 | S. cerevisiae deletion strains, locus YLR113W, strain HOG1, hits give low values 0.937 | S. cerevisiae deletion strains, locus YLR262C, strain YPT6, hits give low values 0.953 and 1.24 | S. cerevisiae deletion strains, locus YLR268W, strain sec22, hits give low values 0.977 and 1.02 | S. cerevisiae deletion strains, locus YLR330W, strain CHS5, hits give low values 0.996 and 1.01 | S. cerevisiae deletion strains, locus YLR342W, strain FKS1 (second series), hits give low values 0.984 and 0.998 | S. cerevisiae deletion strains, locus YLR371W, strain rom2, hits give low values 0.97 and 1.02 | S. cerevisiae deletion strains, locus YLR418C, strain cdc73, hits give low values 0.964 and 0.976 | S. cerevisiae deletion strains, locus YML016C, strain PPZ1, hits give low values 0.996 and 1 | S. cerevisiae deletion strains, locus YML032C, strain rad52, hits give low values 0.967 and 0.998 | S. cerevisiae deletion strains, locus YML124C, strain tub3, hits give low values 0.973 and 1.01 | S. cerevisiae deletion strains, locus YMR078C, strain ctf18, hits give low values 0.973 and 1.01 | S. cerevisiae deletion strains, locus YMR223W, strain ubp8, hits give low values 0.975 and 1.01 | S. cerevisiae deletion strains, locus YMR263W, strain SAP30, hits give low values 1.01 | S. cerevisiae deletion strains, locus YMR307W, strain GAS1, hits give low values 0.909 and 0.97 | S. cerevisiae deletion strains, locus YNL067W, strain RPL9B, hits give low values 0.999 and 1.04 | S. cerevisiae deletion strains, locus YNL128W, strain TEP1, hits give low values 0.994 and 1.02 | S. cerevisiae deletion strains, locus YNL153C, strain GIM3, hits give low values 0.999 and 1.03 | S. cerevisiae deletion strains, locus YNL183C, strain NPR1, hits give low values 0.948 | S. cerevisiae deletion strains, locus YNL233W, strain BNI4, hits give low values 0.994 and 1.06 | S. cerevisiae deletion strains, locus YNL250W, strain rad50, hits give low values 0.965 and 1 | S. cerevisiae deletion strains, locus YNL271C, strain bni1, hits give low values 0.975 and 1.01 | S. cerevisiae deletion strains, locus YNL298W, strain CLA4, hits give low values 0.97 and 1.01 | S. cerevisiae deletion strains, locus YNL307C, strain MCK1, hits give low values 0.947 and 1.02 | S. cerevisiae deletion strains, locus YNL322C, strain KRE1, hits give low values 0.998 | S. cerevisiae deletion strains, locus YNR052C, strain pop2, hits give low values 0.965 and 1.01 | S. cerevisiae deletion strains, locus YOL006C, strain TOP1, hits give low values 1.01 | S. cerevisiae deletion strains, locus YOL012C, strain htz1 0.925 and 0.987 | S. cerevisiae deletion strains, locus YOL147C, strain pex11, hits give low values 0.966 and 1.02 | S. cerevisiae deletion strains, locus YOR061W, strain CKA2, hits give low values 0.998 and 1 | S. cerevisiae deletion strains, locus YOR069W, strain VPS5, hits give low values 0.995 and 1.01 | S. cerevisiae deletion strains, locus YOR136W, strain idh2, hits give low values 0.974 and 1.02 | S. cerevisiae deletion strains, locus YOR144C, strain elg1, hits give low values 0.97 and 1 | S. cerevisiae deletion strains, locus YOR184W, strain ser1, hits give low values 0.967 and 1.01 | S. cerevisiae deletion strains, locus YOR231W, strain MKK1, hits give low values 1.04 | S. cerevisiae deletion strains, locus YOR316C, strain cot1, hits give low values 0.976 and 1.01 | S. cerevisiae deletion strains, locus YPL055C, strain LGE1, hits give low values 0.999 | S. cerevisiae deletion strains, locus YPL241C, strain CIN2, hits give low values 0.999 and 1.01 | S. cerevisiae deletion strains, locus YPL256C, strain CLN2, hits give low values 1.04 | S. cerevisiae deletion strains, locus YPR119W, strain clb2, hits give low values 0.974 and 1.01 | S. cerevisiae deletion strains, locus YPR141C, strain kar3, hits give low values 0.969 and 1.01 | S. cerevisiae deletion strains, locus YPR163C, strain tif3, hits give low values 0.961 and 1.01 | S. cerevisiae deletion strains, locus YPR167C, strain met16, hits give low values 0.983 and 1.01 | S. cerevisiae deletion strains, strain wtn01, hits give low values 0.971 and 1.03 | S. cerevisiae strains, strain wild type, hits give low values 0.994 and 1.01
